From PubChem BioAssay (EPA / NIEHS)
Active and inactive are the calls of the source. The calls were made as follows, unless noted: active = hit-call score of the fitted dose curve at least 0.9, where 1 is the maximum; inactive = score below 0.9.

Experiment: CPHEA_Stoker_NIS_Cytotoxicity: Cytotoxicity Assessment for CPHEA's Radioactive Iodide Uptake (RAIU) Assay for Sodium/Iodide Symporter (NIS) Inhibition, Stoker and Laws Labs (AID 2283897; active = hit-call score of the fitted dose curve at least 0.9, where 1 is the maximum;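 as to AC50: active means loss of ATP signal versus DMSO meaning cytotoxicity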)
Conditions: not given
Procedure, shortened: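 hNIS-HEK293T-EPA human kidney cells were exposed for 2 hours at room temperature to test chemicals (0.001–100uM, 0.5% final DMSO) in HEPES-buffered HBSS, pH 7.4. Viability was read as ATP content by luciferase bioluminescence, loss of signal versus DMSO.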

Structure (SMILES)	outcome	AC50
C(=C(c1ccccc1)c1ccccc1)c1ccccc1	inactive	
CCCCCCOC(=O)c1ccccc1O	inactive	
CC(Cc1ccc(O)c(O)c1)C(C)Cc1ccc(O)c(O)c1 (stereo not given)		84 µM (active)
O=C(OCCOCCOCCOC(=O)c1ccccc1)c1ccccc1	inactive	

Experiment: CEETOX_H295R_OHPREG_noMTC: CeeTox H295R High-throughput Steroidogenesis Assay for OH-Pregnenolone (OHPREG), maximum tolerated concentration (MTC) filtered results only (AID 2283912)
Conditions: actives raise or lower the signal
Procedure, shortened: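 H295R; 10 uM forskolin 48 h pre-stim; test cpd in DMSO (0.1% final) 48 h; media MTBE-extracted, HPLC-MS/MS for OH-pregnenolone; bidirectional fit vs DMSO; no MTC (MTT) filtering.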

Structure (SMILES)	outcome
CCCCCCCOC(=O)c1ccccc1C(=O)OCCCCCCC	inactive
COC(=O)C1CCC(C(=O)OC)CC1 (stereo not given)	inactive
CC(C)OC(=O)c1ccccc1C(=O)OC(C)C	inactive

Experiment: CEETOX_H295R_OHPROG_noMTC: CeeTox H295R High-throughput Steroidogenesis Assay for OH-Progesterone (OHPROG), maximum tolerated concentration (MTC) filtered results only (AID 2283914)
Conditions: actives raise or lower the signal
Procedure, shortened: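 Medium hormone measured by reverse-phase C18 HPLC with positive electrospray MS/MS after MTBE liquid-liquid extraction. Cells had 48 h forskolin (10 uM) prestimulation, then 48 h chemical dosing. Gain or loss of signal fitted relative to DMSO baseline.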

Structure (SMILES)	outcome
CCCCCCCOC(=O)c1ccccc1C(=O)OCCCCCCC	inactive
COC(=O)C1CCC(C(=O)OC)CC1 (stereo not given)	inactive
CC(C)OC(=O)c1ccccc1C(=O)OC(C)C	inactive
